The whole screen tested about 360,000 compounds, of which about 2,400 (0.67%) were called active. This excerpt belongs to a sample that is enriched for actives. Unmarked numbers belong to inactive results.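 Rule for the calls: active = compounds whose normalised, plate-corrected inhibition of enzyme fluorescence in the single-dose primary screen is 50% or more; inactive = the rest.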
The molecules below were run against Fatty acid synthase (Homo sapiens) (UniProt P49327) (assay: inhibition of human FAS-TE enzyme activity – biochemical, fluorescence intensity, uHTS, primary screen (AID 602261;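 note: 0% = DMSO with enzyme and 100% = substrate without enzyme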)). Settings: recombinant FAS-TE, OMFH fluorogenic substrate, fluorescence endpoint; at 15 µM; active compounds read high.
Fatty acid synthase (Homo sapiens), sequence (P49327 whole entry, looked up): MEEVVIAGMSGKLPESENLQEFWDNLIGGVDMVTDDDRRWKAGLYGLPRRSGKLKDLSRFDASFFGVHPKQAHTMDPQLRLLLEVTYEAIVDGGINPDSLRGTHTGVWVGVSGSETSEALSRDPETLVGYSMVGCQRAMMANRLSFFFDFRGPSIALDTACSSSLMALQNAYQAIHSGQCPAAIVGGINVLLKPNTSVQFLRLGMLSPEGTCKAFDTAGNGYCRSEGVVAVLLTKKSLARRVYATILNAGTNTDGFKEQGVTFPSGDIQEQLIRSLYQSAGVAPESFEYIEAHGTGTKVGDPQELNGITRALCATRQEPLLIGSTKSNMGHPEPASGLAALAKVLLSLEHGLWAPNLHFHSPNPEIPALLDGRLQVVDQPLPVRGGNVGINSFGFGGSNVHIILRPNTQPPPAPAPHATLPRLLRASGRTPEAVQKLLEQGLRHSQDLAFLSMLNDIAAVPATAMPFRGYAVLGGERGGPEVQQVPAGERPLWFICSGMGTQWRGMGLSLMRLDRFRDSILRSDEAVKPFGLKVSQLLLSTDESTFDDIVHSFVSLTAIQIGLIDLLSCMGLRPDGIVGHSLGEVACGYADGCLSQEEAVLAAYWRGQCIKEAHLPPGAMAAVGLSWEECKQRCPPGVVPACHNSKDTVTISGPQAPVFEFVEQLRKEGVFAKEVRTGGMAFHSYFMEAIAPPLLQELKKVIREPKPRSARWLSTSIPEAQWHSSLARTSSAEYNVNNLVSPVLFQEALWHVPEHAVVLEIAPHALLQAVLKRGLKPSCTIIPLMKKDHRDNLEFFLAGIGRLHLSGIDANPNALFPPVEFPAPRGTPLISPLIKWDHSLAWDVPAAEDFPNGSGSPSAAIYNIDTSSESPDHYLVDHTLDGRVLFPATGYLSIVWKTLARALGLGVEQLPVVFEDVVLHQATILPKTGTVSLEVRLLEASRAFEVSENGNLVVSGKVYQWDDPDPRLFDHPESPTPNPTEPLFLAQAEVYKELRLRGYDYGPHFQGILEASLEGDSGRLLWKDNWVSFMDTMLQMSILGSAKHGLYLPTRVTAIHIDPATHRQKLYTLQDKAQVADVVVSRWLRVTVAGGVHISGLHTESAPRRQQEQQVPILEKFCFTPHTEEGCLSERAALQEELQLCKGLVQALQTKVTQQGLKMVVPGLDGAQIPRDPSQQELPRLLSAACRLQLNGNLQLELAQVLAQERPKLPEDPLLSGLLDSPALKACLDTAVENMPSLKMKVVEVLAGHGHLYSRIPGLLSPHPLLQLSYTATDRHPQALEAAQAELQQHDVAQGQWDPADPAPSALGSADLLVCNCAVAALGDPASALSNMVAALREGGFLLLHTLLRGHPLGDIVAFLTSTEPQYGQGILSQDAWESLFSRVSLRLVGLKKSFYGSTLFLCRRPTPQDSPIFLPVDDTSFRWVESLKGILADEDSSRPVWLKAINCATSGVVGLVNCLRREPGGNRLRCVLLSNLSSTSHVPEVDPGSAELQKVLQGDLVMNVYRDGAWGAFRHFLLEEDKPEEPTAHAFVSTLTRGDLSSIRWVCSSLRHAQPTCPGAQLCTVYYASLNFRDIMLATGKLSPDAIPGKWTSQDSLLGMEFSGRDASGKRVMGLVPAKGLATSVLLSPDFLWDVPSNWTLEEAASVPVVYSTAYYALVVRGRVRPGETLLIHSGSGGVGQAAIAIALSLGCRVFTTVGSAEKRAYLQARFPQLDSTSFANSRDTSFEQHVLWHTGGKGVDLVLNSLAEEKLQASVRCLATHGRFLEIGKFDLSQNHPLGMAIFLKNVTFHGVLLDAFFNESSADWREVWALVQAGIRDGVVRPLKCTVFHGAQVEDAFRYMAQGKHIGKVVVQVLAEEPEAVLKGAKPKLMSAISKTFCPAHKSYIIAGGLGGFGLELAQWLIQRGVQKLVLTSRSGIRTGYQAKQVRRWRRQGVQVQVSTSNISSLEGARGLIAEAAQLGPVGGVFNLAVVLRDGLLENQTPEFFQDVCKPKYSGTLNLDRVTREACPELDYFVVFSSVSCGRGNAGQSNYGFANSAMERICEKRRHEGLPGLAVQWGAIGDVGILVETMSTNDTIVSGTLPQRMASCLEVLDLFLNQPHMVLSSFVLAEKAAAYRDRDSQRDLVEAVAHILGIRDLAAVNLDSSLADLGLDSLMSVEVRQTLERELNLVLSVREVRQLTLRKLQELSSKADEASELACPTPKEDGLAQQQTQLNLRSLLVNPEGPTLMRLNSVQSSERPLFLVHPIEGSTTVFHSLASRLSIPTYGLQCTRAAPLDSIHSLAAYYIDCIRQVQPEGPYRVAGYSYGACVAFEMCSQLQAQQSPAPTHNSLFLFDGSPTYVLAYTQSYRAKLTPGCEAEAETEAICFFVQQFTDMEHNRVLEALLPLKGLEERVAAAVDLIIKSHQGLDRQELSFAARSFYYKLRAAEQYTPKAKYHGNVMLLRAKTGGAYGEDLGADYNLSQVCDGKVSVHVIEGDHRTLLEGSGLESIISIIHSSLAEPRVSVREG

Question: `Cc1ccc(C(=O)N/C(=C\c2cn(S(=O)(=O)N(C)C)c3ccccc23)C(=O)N2CCCC2)cc1` was tested. Which inhibition did it give?
Answer: The inhibition was 86.5% (active).

Question: For `CC(C)CNC(=O)COC(=O)/C=C/c1ccco1`, which inhibition is on record?
Answer: Its inhibition is -7.5%.

Question: Which inhibition does the source give for `Cc1cc(C(=O)N/N=C/c2cc([N+](=O)[O-])cc(C)c2O)n[nH]1` here?
Answer: The inhibition was 65.7% (active).

Question: `O=C(NCc1ccco1)c1ccc([N+](=O)[O-])cc1Cl` was tested. Which inhibition did it give?
Answer: Its inhibition is 5.6%.

Question: With `COc1ccc(S(=O)(=O)N2CCOCC2)cc1NC(=O)c1ccc(OCC(C)C)c(OC)c1` as the molecule, how does the inhibition read?
Answer: The inhibition was 27.8%.

Question: For `CCOC(=O)CSc1nc(C)c(Oc2ccc(Cl)cc2Cl)c(=O)[nH]1`, which inhibition is on record?
Answer: Its inhibition is -5.3%.

Question: How did the inhibition turn out when `CCOC(=O)C1=CC[C@@H](c2ccccc2)N(S(=O)(=O)c2ccc(C)cc2)[C@H]1c1ccc(CC)cc1` was run?
Answer: The inhibition was 31.8%.

Question: For `CSCCC(NC(=O)COc1ccccc1)C(=O)OCC(=O)c1cc2ccccc2o1` (configuration not stated), which inhibition is on record?
Answer: Its inhibition is 70.7% (active).

Question: Which inhibition does the source give for `C[C@H]1CN([C@@H](C)CO)C(=O)CCCn2nncc2CO[C@@H]1CN(C)Cc1ccc(Oc2ccccc2)cc1` here?
Answer: The inhibition was -4.9%.

Question: How did the inhibition turn out when `O=C(N1CCCC1)C12CC3CC(C1)CC(C(=O)N1CCCC1)(C3)C2` was run?
Answer: Its inhibition is -5.3%.

Question: With `COc1ccc(-c2ccc(OC(=O)NC3CCS(=O)(=O)C3)cc2)cc1` (configuration not stated) as the molecule, how does the inhibition read?
Answer: The inhibition was -3.8%.

Question: How did the inhibition turn out when `CC(C)(O)C#Cc1ncc(C(F)(F)F)cc1Cl` was run?
Answer: Its inhibition is -1.4%.

Question: `CCOc1ccc(Br)cc1S(=O)(=O)Nc1ccc(S(=O)(=O)Nc2cc(C)on2)cc1` was tested. Which inhibition did it give?
Answer: Its inhibition is -8.8%.

Question: Which inhibition does the source give for `O=C1[C@H]2[C@@H](c3ccc(C(F)(F)F)cc3)N[C@]3(CCCN(Cc4ccc(Cl)cc4)C3=O)[C@H]2C(=O)N1Cc1ccccc1` here?
Answer: The inhibition was 41.2%.

Question: Which inhibition does the source give for `COc1ccc(-c2csc3ncnc(Oc4ccc5c(C)cc(=O)oc5c4)c23)cc1` here?
Answer: The inhibition was -2.5%.

Question: Which inhibition does the source give for `O=C1OCCN1C(=O)[C@H]1[C@H](c2ccc(F)cc2)C(c2ccccc2)=NN1c1ccc(Br)cc1` here?
Answer: Its inhibition is 46.2%.

Question: Which inhibition does the source give for `O=C(CC(O)(C(F)(F)F)C(F)(F)F)Nc1ccc(Cl)c(Cl)c1` here?
Answer: Its inhibition is 22.2%.

Question: Which inhibition does the source give for `Cc1nc2c(OCc3ccc(Cl)cc3Cl)cccn2c1N(C)CC1CC1` here?
Answer: Its inhibition is 57.2% (active).

Question: Which inhibition does the source give for `CCCNC(=O)COc1coc(CN2CCN(Cc3ccccc3)CC2)cc1=O` here?
Answer: The inhibition was -9.4%.

Question: For `COc1ccc2c(c1)[C@H]1[C@H](CO2)[C@H](c2ccccc2)[C@]2(C)C(=O)Nc3cc(F)c(F)cc3C(=O)N12`, which inhibition is on record?
Answer: Its inhibition is 71.2% (active).

Question: `CC[C@]12c3[nH]c4ccc(Cl)cc4c3CCN1C(=O)[C@@H](CC(=O)NCCN1CCOCC1)C[C@@H]2C(=O)N1CCN(C(=O)C2CC2)CC1` was tested. Which inhibition did it give?
Answer: The inhibition was -7.3%.

Question: How did the inhibition turn out when `COc1cc(S(=O)(=O)N2CCOCC2)ccc1NC(=O)COc1ccc(N(C)S(=O)(=O)c2ccc(C)cc2)cc1` was run?
Answer: Its inhibition is 76.5% (active).

Question: With `CCC1NC(=O)c2cccnc2-n2c1nc1ccc(C)cc1c2=O` (configuration not stated) as the molecule, how does the inhibition read?
Answer: Its inhibition is -5.4%.

Question: With `COc1ccc(CN2CCCC(C(=O)c3ccc(Cl)cc3)C2)cc1Cn1cncn1` (configuration not stated) as the molecule, how does the inhibition read?
Answer: Its inhibition is -9.9%.

Question: For `CC(C)(C)N1C(=O)[C@H]2[C@@H](c3ccc(Br)cc3)N3C(=O)N(c4cccc(Cl)c4)C(=O)[C@@]3(C)[C@H]2C1=O`, which inhibition is on record?
Answer: Its inhibition is 31.7%.

Question: With `O=C(O)c1ccccc1-c1ccccc1C(=O)Nc1ccccc1Br` as the molecule, how does the inhibition read?
Answer: The inhibition was -0.4%.

Question: How did the inhibition turn out when `Nc1nnnn1/N=C/c1cc([N+](=O)[O-])ccc1O` was run?
Answer: The inhibition was -3.3%.

Question: For `COc1ccc(NC(=O)/C(Cl)=C(/Cl)S(=O)Cc2ccc(C)cc2)cn1` (configuration not stated), which inhibition is on record?
Answer: The inhibition was 53.3% (active).

Question: How did the inhibition turn out when `O=[N+]([O-])c1ccc(NS(=O)(=O)c2ccccc2)c(Cl)c1` was run?
Answer: The inhibition was -7%.

Question: How did the inhibition turn out when `O=C(Nc1cccc(S(=O)(=O)Nc2ccc(Cl)cc2)c1)c1ccc2c(c1)OCCO2` was run?
Answer: The inhibition was 54% (active).

Question: How did the inhibition turn out when `COc1ccc(NS(=O)(=O)c2ccc(N3CCN(CCO)CC3)c([N+](=O)[O-])c2)cc1` was run?
Answer: The inhibition was -6.1%.

Question: Which inhibition does the source give for `CC1=C(C)CC2C(=O)N(c3cccc4ccccc34)C(=O)C2C1` (configuration not stated) here?
Answer: Its inhibition is 7.3%.

Question: Which inhibition does the source give for `Cc1nc2c(OCc3cccc(Cl)c3)cccn2c1N(C)CC1CC1` here?
Answer: Its inhibition is 17.1%.

Question: How did the inhibition turn out when `CCOc1c(N2CCCCC2)c(=O)c1=O` was run?
Answer: The inhibition was -8%.

Question: Which inhibition does the source give for `Cc1ccc(S(=O)(=O)/N=C(/Nc2ccccn2)c2ccc(Cl)cc2)cc1` here?
Answer: The inhibition was 2.1%.

Question: With `CC(NC(=O)c1ccco1)c1ccc2c(c1)OCO2` (configuration not stated) as the molecule, how does the inhibition read?
Answer: Its inhibition is -6.5%.

Question: For `FC(F)(F)c1cccc(-c2cc3ccccc3nc2N2CCCC2)c1`, which inhibition is on record?
Answer: Its inhibition is 18.4%.

Question: Which inhibition does the source give for `CC(=O)c1ccc(N2CCN(S(=O)(=O)c3ccc4c(c3)CC(=O)N4C)CC2)cc1` here?
Answer: Its inhibition is 8.9%.

Question: For `COc1cccc(NC(=O)CN(C)C(=O)c2ccccc2CCc2ccccc2)c1`, which inhibition is on record?
Answer: Its inhibition is 23.2%.

Question: With `Cn1c(=O)[nH]c(=O)c2c1nc(NCCCn1ccnc1)n2Cc1cccc(Br)c1` as the molecule, how does the inhibition read?
Answer: Its inhibition is -2.6%.

Question: Which inhibition does the source give for `CC1=CC(=C(C#N)c2nc3ccccc3s2)C=C(C)N1c1ccc(F)cc1F` here?
Answer: Its inhibition is 59.2% (active).

Question: With `O=C(Nc1ccccc1)c1nnsc1S(=O)(=O)c1ccc(Cl)cc1` as the molecule, how does the inhibition read?
Answer: Its inhibition is 69.7% (active).

Question: With `Cc1ccc(N2C(=O)C3N=NN(CC(=O)N4N=C(c5cccc6ccccc56)CC4c4ccccc4)C3C2=O)cc1` (configuration not stated) as the molecule, how does the inhibition read?
Answer: Its inhibition is 83.2% (active).

Question: `O=C(COc1ccc(Cl)cc1)NCCC1=CCCCC1` was tested. Which inhibition did it give?
Answer: Its inhibition is 15.7%.

Question: Which inhibition does the source give for `CC(C)c1ccc(-c2noc(C3CCCN(S(C)(=O)=O)C3)n2)cc1` (configuration not stated) here?
Answer: Its inhibition is 16.9%.

Question: Which inhibition does the source give for `COc1cccc(-c2noc(C3CCCN(C(=O)c4ccc(F)cc4)C3)n2)c1` (configuration not stated) here?
Answer: The inhibition was -3.3%.

Question: With `COc1ccc(Br)cc1CN(C)CC(=O)Nc1cc([N+](=O)[O-])ccc1OC` as the molecule, how does the inhibition read?
Answer: The inhibition was 42.3%.

Question: How did the inhibition turn out when `CCN(CC)S(=O)(=O)c1ccc2[nH]c(=O)cc(C(=O)N(C)C3CCS(=O)(=O)C3)c2c1` (configuration not stated) was run?
Answer: Its inhibition is 0%.

Question: With `O=C(NC(C(=O)NCCN1CCOCC1)C12CC3CC(CC(C3)C1)C2)C1CCCCC1` (configuration not stated) as the molecule, how does the inhibition read?
Answer: The inhibition was -6.3%.

Question: How did the inhibition turn out when `CN1CCN(Cc2nc3c(c(=O)n(C)c(=O)n3C)n2Cc2cccc3ccccc23)CC1` was run?
Answer: The inhibition was 17.2%.

Question: With `Cc1ccccc1-n1c(SCC(=O)Nc2cccc3ccccc23)nc(O)cc1=O` as the molecule, how does the inhibition read?
Answer: Its inhibition is -5.5%.

Question: How did the inhibition turn out when `CN(C)C(=O)CCc1ccc2c3c([nH]c2c1)[C@]1(CCC2CCCC2)[C@@H](C(=O)N2CCOCC2)C[C@H](CC(=O)NCc2ccco2)C(=O)N1CC3` was run?
Answer: The inhibition was 21.1%.

Question: For `Cc1noc(C)c1NC(=O)Nc1cccc2c1O[C@H](CN(C)S(=O)(=O)c1c(C)noc1C)[C@@H](C)CN([C@H](C)CO)C2=O`, which inhibition is on record?
Answer: Its inhibition is 3.4%.

Question: For `Cc1ccc(CNC(=O)C2CC(c3ccccc3[N+](=O)[O-])=NO2)o1` (configuration not stated), which inhibition is on record?
Answer: Its inhibition is -5.1%.

Question: For `C[C@@]12C(=O)N(c3cccc(Br)c3)C(=O)N1[C@H](c1ccc(Cl)cc1)[C@@H]1C(=O)N(C3CCCCC3)C(=O)[C@@H]12`, which inhibition is on record?
Answer: The inhibition was 93.7% (active).

Question: Which inhibition does the source give for `COc1ccc(OC)c(S(=O)(=O)N2CCCC(C(=O)N3CCC(C(N)=O)CC3)C2)c1` (configuration not stated) here?
Answer: The inhibition was -9.7%.

Question: How did the inhibition turn out when `O=C1[C@H]2[C@@H](c3ccc(C(F)(F)F)cc3)N[C@]3(CCCN(Cc4ccc(Br)cc4)C3=O)[C@H]2C(=O)N1Cc1ccccc1` was run?
Answer: The inhibition was 41.2%.

Question: With `O=S(=O)(Nc1cccc(Oc2ccc(Cl)cc2)n1)c1ccc(F)cc1` as the molecule, how does the inhibition read?
Answer: The inhibition was 8.1%.

Question: For `COc1ccc(NC(=O)NN2CCN(C)CC2)c(OC)c1`, which inhibition is on record?
Answer: The inhibition was -6%.

Question: Which inhibition does the source give for `Cc1ccc(S(=O)(=O)Nc2ccc3c(c2)C(=O)N([C@H](C)CO)C[C@@H](C)[C@@H](CN(C)C(=O)Nc2cccc4ccccc24)O3)cc1` here?
Answer: Its inhibition is -2.7%.

Question: Which inhibition does the source give for `CCCCOC(=O)NCN1C(=O)C2C3C=CC(C3)C2C1=O` (configuration not stated) here?
Answer: Its inhibition is -2.4%.

Question: Which inhibition does the source give for `O=C(COc1ccccc1F)NNC(=O)c1ccc(N2CCCCC2)c([N+](=O)[O-])c1` here?
Answer: The inhibition was 4.2%.

Question: How did the inhibition turn out when `CCCCNC(=O)OC1CC2CC1[C@H]1CCCCN1C2=O` (some centres not stated) was run?
Answer: Its inhibition is -13%.

Question: With `CCCc1nc2scc(-c3ccc(C)cc3)c2c(=O)n1N` as the molecule, how does the inhibition read?
Answer: The inhibition was -1.6%.

Question: For `CCOC(=O)CSC1=N/C(=C/c2ccc(-n3cncn3)cc2)C(=O)N1C(C)=O`, which inhibition is on record?
Answer: Its inhibition is -6.6%.

Question: How did the inhibition turn out when `O=S(=O)(Nc1ccc(-n2cnnn2)cc1)c1ccc(Cl)cc1` was run?
Answer: The inhibition was 2.4%.

Question: Which inhibition does the source give for `CCN(CCCNC(=O)CSc1cc(=O)n(C)c2cc(Cl)ccc12)Cc1ccccc1` here?
Answer: Its inhibition is 1.5%.

From PubChem BioAssay AID602261 (Sanford-Burnham Center for Chemical Genomics, 2012)
